The test system of assay [1] is XIP peptide (Xip251-270) binding. Description: XIP fragment 251-270 binding compounds – biochemical, small-molecule microarray, fluorescence 635/667 nm, 0.1 µg/mL protein, primary screen (AID 1182). The conditions noted are these: fluorescent protein binding, 635 nm, higher = more signal, called active from +8 up or from −8 down.
For assay [2], the system named is XIP peptide (Xip251-270). Description: compounds binding XIP fragment 251-270 – biochemical, small-molecule microarray, fluorescence 635/667 nm, 0.5 µg/mL protein, primary screen (AID 1183). The conditions noted are these: fluorescence 635 nm, higher = more signal.
The nature of assay [3]: blood-stage malaria parasite viability loss – strain 3D7, DAPI fluorescence, 100 nL, primary screen (AID 1184).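 Also: parasites grown inside human red blood cells in medium with human serum.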 The note with it: P. falciparum 3D7 growth, 3 d, higher = more signal.
Assay [4] deals with Homeobox protein Hox-A13 (Mus musculus) (UniProt Q62424). Description: disruptors of Hoxa13 oligonucleotide interaction – biochemical, fluorescence polarization, labeled oligonucleotide, primary screen (AID 1185). The conditions noted are these: Hoxa13:DNA binding, 15 min, higher = more signal, called active from +8 up or from −8 down. On the technique in general: Polarisation of emitted light reports the rotation of a fluorescent probe.
Homeobox protein Hox-A13 (Mus musculus), sequence (Q62424 whole entry, looked up): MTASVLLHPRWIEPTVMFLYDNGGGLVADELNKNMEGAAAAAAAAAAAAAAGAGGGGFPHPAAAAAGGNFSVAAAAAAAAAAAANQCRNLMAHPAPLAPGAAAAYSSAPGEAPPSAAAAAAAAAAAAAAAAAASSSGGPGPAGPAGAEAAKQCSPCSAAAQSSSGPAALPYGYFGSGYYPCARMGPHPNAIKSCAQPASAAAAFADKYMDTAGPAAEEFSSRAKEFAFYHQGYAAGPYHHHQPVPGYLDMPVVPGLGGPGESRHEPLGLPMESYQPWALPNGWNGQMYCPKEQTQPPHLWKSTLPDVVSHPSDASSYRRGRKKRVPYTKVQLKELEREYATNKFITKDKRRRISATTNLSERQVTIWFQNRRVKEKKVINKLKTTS

The nature of assay [5]: blockers of DNA damage checkpoint Chk1 activation – imaging, HeLa, hydroxyurea, phospho-Chk1 antibody, percent positive cells, primary screen (AID 1186). The conditions noted are these: hydroxyurea-induced phospho-Chk1 immunofluorescence imaging, higher = more signal.
Assay [6] can be described thus: blockers of DNA damage checkpoint Chk1 activation – imaging, HeLa, hydroxyurea, phospho-Chk1 nuclear intensity, primary screen (AID 1187). The note with it: hydroxyurea-induced phospho-Chk1 immunofluorescence imaging, higher = more signal.

Activity calls are given as the source filed them. Unless noted, no rule for the calls is given here.

With `C[C@]12C(=O)N(CCO)[C@@H]3C(=O)N(c4ccc(Cl)cc4)CC=CC31O[C@@H]1/C=C\CCCOC(=O)C12` (some centres not stated), the composite z-score in assay [1] was -0.0502 (inactive); in assay [2], 0.913. In addition, the z-score is -1.39 in assay [3], -3.46 (inactive) in assay [4], 0.245 (inactive) in assay [5] and 0.129 (inactive) in assay [6].
Consider `COC(=O)[C@@]1(Cc2ccc(OC)cc2)[C@@H]2[C@@H](CC(=O)[C@H]2CC(=O)C(=O)N(C)C)CN1C(=O)c1ccccc1`, for which the results for the composite z-score in assay [1] and in assay [2] were 0.206 (inactive) and 0.516, respectively. The z-score in assay [3] was -1.56; in assay [4] it was -2.61 (inactive); in assay [5], 0.0341 (inactive); in assay [6] it was -1.04 (inactive).
For `COC(=O)C[C@H]1O[C@]2(C(=O)N(C)c3ccccc32)[C@@H](C)[C@@H]1[Si](C)(C)c1ccccc1`, the composite z-score was -0.182 (inactive) in assay [1] and 0.428 in assay [2]. Further, the z-score in assay [3] is -1.48; in assay [4], -7.09 (inactive); in assay [5], -0.0412 (inactive); in assay [6], 0.192 (inactive).
On to `CC(C)(C)OC(=O)CC[C@@]1(C(N)=O)N=C(c2ccc(OCCCO)cc2)O[C@@H]1c1ccccc1CN=[N+]=[N-]`, for which the figures for the composite z-score in assay [1] and in assay [2] were -0.015 (inactive) and 0.297, respectively. For the same compound, the z-score in assay [3] was 1.1; in assay [4], -4.71 (inactive); in assay [5], 0.3 (inactive); in assay [6] it was 0.317 (inactive).
On to `COCCCNC(=O)[C@@]1(Cc2ccccc2I)c2ccccc2C(=O)N(Cc2ccccc2C(F)(F)F)[C@H]1c1ccc(CO)cc1`, for which the composite z-score in assay [1] is 0.739 (inactive); in assay [2], 0.854. The z-score in assay [3] was -0.821; in assay [4] it was -4.3 (inactive); in assay [5] it was 0.0894 (inactive); in assay [6] it was -0.0472 (inactive).
Consider `C=CCNC(=O)[C@H]1[C@@H]2C(=O)O[C@@H](c3ccccc3)[C@@H](c3ccccc3)N2[C@@H](c2ccc(OCCO)cc2)[C@]12C(=O)Nc1ccc(C#Cc3ccc(OC)cc3)cc12`, for which the composite z-score in assay [1] is 0.43 (inactive); in assay [2], 0.773. Moreover, the z-score in assay [3] was -2.39; in assay [4], -0.279 (inactive); in assay [5], 0.165 (inactive); in assay [6], 0.202 (inactive).
Consider `CO[C@H]1O[C@H](CO)[C@@H](OC(=O)Nc2ccccc2)[C@@H]2OC(=O)[C@@H](Cc3ccccc3)C/C=C/C[C@H](Cc3ccccc3)C(=O)O[C@@H]12`, for which the results for the composite z-score in assay [1] and in assay [2] were 0.0585 (inactive) and 0.455, respectively. Further, the z-score in assay [3] was 0.232; in assay [4] it was -0.539 (inactive); in assay [5], -0.741 (inactive); in assay [6], -0.467 (inactive).
As for `COC(=O)[C@@]1(Cc2ccc(F)cc2)[C@H]2c3cc(C(=O)N4CCCC4)n(Cc4ccc(C(F)(F)F)nc4)c3C[C@H]2CN1C(=O)c1ccccc1`, the composite z-score in assay [1] is 0.216 (inactive); in assay [2] it was 0.602. The z-score in assay [3] is -0.532; in assay [4], -3.29 (inactive); in assay [5] it was 0.278 (inactive); in assay [6], 0.554 (inactive).
Take `CC1C2C(CCCO)=CC(C3C(=O)N(C(N)=O)C(=O)C23)N1Cc1cccc(OC(F)(F)F)c1` (configuration not stated): the composite z-score was 1.51 (inactive) in assay [1] and 0.256 in assay [2]. The z-score is -0.128 in assay [3], -7.99 (inactive) in assay [4], 0.37 (inactive) in assay [5] and 0.181 (inactive) in assay [6].
As for `CN1C(=O)C2C=CC(C(O)c3cccs3)N(N(c3ccccc3)c3ccccc3)C2C1=O` (configuration not stated), the composite z-score in assay [1] was 0.564 (inactive); in assay [2], 0.482. In addition, the z-score in assay [3] is -0.0266; in assay [4], -4.42 (inactive); in assay [5], 0.557 (inactive); in assay [6] it was -0.499 (inactive).
In the case of `COC(=O)[C@@]1(Cc2ccc(F)cc2)[C@H]2c3cc(C(=O)N4CCCC4)n(C[C@H](O)CO)c3C[C@H]2CN1C(=O)c1ccccc1`, the results for the composite z-score in assay [1] and in assay [2] were 1.17 (inactive) and 0.0592, respectively. Moreover, the z-score in assay [3] was -0.534; in assay [4], -5.57 (inactive); in assay [5], 0.588 (inactive); in assay [6], 0.439 (inactive).
With `Cc1ccc(S[C@]2(C(=O)NCc3ccccc3)CC(=O)N(Cc3ccccc3C(F)(F)F)[C@@H]2c2ccc(CO)cc2I)cc1`, the composite z-score in assay [1] is 0.404 (inactive); in assay [2], 0.623. Also, the z-score in assay [3] was 0.0951; in assay [4] it was -2.23 (inactive); in assay [5], 0.225 (inactive); in assay [6], 0.923 (inactive).
In the case of `COc1cc2c(cc1O)C(C)N(Cc1sc3ccccc3c1Cl)CC2` (configuration not stated), the values for the composite z-score in assay [1] and in assay [2] were -0.173 (inactive) and 0.547, respectively. Also, the z-score was -1.37 in assay [3], -3.39 (inactive) in assay [4], -0.632 (inactive) in assay [5] and -0.817 (inactive) in assay [6].
Take `O=C1O[C@H](c2ccccc2)[C@H](c2ccccc2)N2[C@H]1[C@@H](C(=O)Nc1nc3ccccc3s1)[C@]1(C(=O)Nc3ccccc31)[C@H]2c1ccccc1OCCO`: the composite z-score in assay [1] was 1.18 (inactive); in assay [2] it was 0.758. The z-score in assay [3] is -1.08; in assay [4] it was 2 (inactive); in assay [5] it was 0.153 (inactive); in assay [6], 0.65 (inactive).
In the case of `COC(=O)[C@@]1(Cc2ccccc2)[C@H]2c3cc(C(=O)N(C)C)n(Cc4nc5ccccc5[nH]4)c3C[C@H]2CN1C(=O)c1ccccc1`, the composite z-score in assay [1] is 0.857 (inactive); in assay [2], 0.784. The z-score in assay [3] was -0.542; in assay [4] it was -1.6 (inactive); in assay [5], -0.283 (inactive); in assay [6] it was 0.0294 (inactive).
`[N-]=[N+]=NCc1ccccc1[C@H]1OC(c2ccc(OCCCO)cc2)=N[C@@]1(Cc1ccccc1N=[N+]=[N-])C(N)=O`: the composite z-score is -0.19 (inactive) in assay [1] and 0.599 in assay [2]. Further, the z-score was -0.885 in assay [3], -6.25 (inactive) in assay [4], 0.052 (inactive) in assay [5] and 0.516 (inactive) in assay [6].
`CCCCN1CC=CC23O[C@@H]4C=CCCOC(=O)C4[C@H]2C(=O)N(CCO)[C@@H]3C1=O` (some centres not stated): the composite z-score in assay [1] was 0.61 (inactive); in assay [2] it was 0.485. Further, the z-score in assay [3] is 0.211; in assay [4] it was -4.53 (inactive); in assay [5], -0.307 (inactive); in assay [6] it was -0.815 (inactive).

The record behind these values is PubChem BioAssay.
